Data: article PMC7862700, “An all-to-all approach to the identification of sequence-specific readers for epigenetic DNA modifications on cytosine”

How the values were obtained:
Experiment in all cases: DAPPL (digital affinity profiling via proximity ligation, sequencing); 10 mM Tris-HCl pH 7.5, 50 mM NaCl, 1 mM DTT, 4% glycerol, room temperature, 30 min; GST-TFs on glutathione beads, 16-mer random dsDNA library, 0.1% formaldehyde crosslink after washing; high values mean tight binding
ELK1 = biological target: T1, ELK1 (Homo sapiens, UniProt P19419 1-428); conditions: protein: recombinant; tags: N-terminal GST; dsDNA, one strand shown
T1 sequence: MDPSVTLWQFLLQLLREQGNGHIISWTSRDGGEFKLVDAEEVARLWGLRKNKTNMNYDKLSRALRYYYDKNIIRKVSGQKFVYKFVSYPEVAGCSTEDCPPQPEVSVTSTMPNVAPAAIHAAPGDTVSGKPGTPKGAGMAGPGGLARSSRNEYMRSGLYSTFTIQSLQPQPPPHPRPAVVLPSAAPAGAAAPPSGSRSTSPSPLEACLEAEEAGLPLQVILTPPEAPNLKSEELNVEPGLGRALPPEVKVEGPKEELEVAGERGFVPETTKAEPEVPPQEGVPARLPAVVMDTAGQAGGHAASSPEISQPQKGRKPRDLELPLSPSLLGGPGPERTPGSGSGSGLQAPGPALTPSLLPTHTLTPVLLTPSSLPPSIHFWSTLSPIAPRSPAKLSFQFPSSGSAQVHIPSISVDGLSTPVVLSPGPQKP
Outline: (§1)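 GST fusions of human transcription factors were expressed in yeast and captured with glutathione beads. Once given DNA barcodes and pooled alongside a tag-only sample, they were incubated for 30 min at room temperature with 200 nmole of a random double-stranded 16-mer DNA library in Tris/NaCl/DTT/glycerol buffer, then washed, crosslinked (0.1% formaldehyde), proximity-ligated, PCR-amplified and sequenced on an Illumina NextSeq500. The binding signal of each hexamer is its read frequency for a factor divided by its frequency for the tag-only sample.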

GABPA = biological target: T2, GABPA (Homo sapiens, UniProt Q06546 1-454); conditions: protein: recombinant; tags: N-terminal GST; dsDNA, one strand shown
T2 sequence: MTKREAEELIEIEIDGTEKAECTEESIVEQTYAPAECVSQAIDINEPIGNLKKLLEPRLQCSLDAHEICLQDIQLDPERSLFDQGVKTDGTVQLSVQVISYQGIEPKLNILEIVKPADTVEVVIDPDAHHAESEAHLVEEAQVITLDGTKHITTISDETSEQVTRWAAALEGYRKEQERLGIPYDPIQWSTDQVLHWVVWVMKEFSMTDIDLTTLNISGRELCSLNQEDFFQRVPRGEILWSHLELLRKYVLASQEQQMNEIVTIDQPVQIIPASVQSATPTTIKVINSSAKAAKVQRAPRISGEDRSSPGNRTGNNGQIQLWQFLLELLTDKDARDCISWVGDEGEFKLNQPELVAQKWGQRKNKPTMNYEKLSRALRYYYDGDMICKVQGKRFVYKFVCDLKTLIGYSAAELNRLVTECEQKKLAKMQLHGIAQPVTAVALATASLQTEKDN
Outline: as §1

ERG = biological target: T3, ERG (Homo sapiens, UniProt P11308 1-479); conditions: protein: recombinant; tags: N-terminal GST; dsDNA, one strand shown
T3 sequence: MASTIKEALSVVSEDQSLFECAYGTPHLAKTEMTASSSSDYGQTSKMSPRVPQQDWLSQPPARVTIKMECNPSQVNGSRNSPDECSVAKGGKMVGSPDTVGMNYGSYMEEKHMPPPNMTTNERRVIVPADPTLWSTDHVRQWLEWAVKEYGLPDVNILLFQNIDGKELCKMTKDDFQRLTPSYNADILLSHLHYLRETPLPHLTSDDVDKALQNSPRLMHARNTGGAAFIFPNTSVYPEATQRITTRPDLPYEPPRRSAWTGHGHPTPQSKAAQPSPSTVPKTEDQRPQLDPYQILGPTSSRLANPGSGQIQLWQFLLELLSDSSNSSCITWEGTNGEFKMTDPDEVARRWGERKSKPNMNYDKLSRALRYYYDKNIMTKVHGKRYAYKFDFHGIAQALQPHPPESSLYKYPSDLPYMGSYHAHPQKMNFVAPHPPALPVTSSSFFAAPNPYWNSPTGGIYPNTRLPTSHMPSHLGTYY
Outline: as §1

EHF = biological target: T4, EHF (Homo sapiens, UniProt Q9NZC4 1-300); conditions: protein: recombinant; tags: N-terminal GST; dsDNA, one strand shown
T4 sequence: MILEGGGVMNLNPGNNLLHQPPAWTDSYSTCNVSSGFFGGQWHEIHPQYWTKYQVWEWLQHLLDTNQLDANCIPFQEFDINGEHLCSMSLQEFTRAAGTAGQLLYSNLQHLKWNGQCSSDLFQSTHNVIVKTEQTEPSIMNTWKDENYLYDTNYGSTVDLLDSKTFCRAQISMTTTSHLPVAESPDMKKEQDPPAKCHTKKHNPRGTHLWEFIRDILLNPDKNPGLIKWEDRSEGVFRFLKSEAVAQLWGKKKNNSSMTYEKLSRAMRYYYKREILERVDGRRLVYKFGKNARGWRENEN
Outline: as §1

HSF1 = HSF1 (Homo sapiens, UniProt Q00613 1-529); conditions: protein: recombinant; tags: N-terminal GST; chain copies: 3; dsDNA, one strand shown
Outline: as §1

ELF4 = ELF4 (Homo sapiens, UniProt Q99607 1-663); conditions: protein: recombinant; tags: N-terminal GST; dsDNA, one strand shown
Outline: as §1

CRX = CRX (Homo sapiens, UniProt O43186 1-299); conditions: protein: recombinant; tags: N-terminal GST; dsDNA, one strand shown
Outline: as §1

ETV7 = biological target: T5, ETV7 (Homo sapiens, UniProt Q9Y603 1-341); conditions: protein: recombinant; tags: N-terminal GST; dsDNA, one strand shown
T5 sequence: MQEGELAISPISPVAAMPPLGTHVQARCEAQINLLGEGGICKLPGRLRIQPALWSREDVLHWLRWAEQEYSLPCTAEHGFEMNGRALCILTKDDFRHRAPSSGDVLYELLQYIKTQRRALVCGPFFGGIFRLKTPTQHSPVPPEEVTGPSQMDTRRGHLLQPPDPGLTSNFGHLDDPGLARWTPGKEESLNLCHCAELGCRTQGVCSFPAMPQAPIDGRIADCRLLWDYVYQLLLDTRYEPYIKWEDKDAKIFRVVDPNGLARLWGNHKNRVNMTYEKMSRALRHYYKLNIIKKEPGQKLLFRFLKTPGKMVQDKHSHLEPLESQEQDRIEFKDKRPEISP
Outline: as §1

ELK3 = biological target: T6, ELK3 (Homo sapiens, UniProt P41970 1-407); conditions: protein: recombinant; tags: N-terminal GST; dsDNA, one strand shown
T6 sequence: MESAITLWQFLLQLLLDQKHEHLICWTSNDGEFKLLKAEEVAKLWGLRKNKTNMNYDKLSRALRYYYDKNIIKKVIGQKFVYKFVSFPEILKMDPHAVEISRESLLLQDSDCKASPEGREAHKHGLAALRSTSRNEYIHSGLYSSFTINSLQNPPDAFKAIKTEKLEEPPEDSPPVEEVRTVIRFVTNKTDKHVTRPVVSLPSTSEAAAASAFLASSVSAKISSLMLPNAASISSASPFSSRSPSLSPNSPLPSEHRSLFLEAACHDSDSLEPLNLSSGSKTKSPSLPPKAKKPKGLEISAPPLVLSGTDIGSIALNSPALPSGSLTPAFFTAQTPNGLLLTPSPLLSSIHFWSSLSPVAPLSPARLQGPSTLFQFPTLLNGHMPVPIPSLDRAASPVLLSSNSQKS
Outline: as §1

ELK4 = biological target: T7, ELK4 (Homo sapiens, UniProt P28324-2 1-405); conditions: protein: recombinant; tags: N-terminal GST; dsDNA, one strand shown
T7 sequence: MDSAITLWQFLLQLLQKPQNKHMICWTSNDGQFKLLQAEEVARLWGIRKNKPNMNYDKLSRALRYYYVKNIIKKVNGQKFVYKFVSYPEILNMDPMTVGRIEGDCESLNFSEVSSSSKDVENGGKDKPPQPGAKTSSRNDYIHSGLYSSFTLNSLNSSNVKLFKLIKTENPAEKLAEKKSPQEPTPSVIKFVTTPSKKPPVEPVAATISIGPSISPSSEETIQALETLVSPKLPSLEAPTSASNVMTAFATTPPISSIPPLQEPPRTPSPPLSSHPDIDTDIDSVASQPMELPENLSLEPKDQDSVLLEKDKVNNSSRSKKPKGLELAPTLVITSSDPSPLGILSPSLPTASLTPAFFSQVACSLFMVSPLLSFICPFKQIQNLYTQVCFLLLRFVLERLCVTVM
Outline: as §1

ELF3 = biological target: T8, ELF3 (Homo sapiens, UniProt P78545 1-371); conditions: protein: recombinant; tags: N-terminal GST; dsDNA, one strand shown
T8 sequence: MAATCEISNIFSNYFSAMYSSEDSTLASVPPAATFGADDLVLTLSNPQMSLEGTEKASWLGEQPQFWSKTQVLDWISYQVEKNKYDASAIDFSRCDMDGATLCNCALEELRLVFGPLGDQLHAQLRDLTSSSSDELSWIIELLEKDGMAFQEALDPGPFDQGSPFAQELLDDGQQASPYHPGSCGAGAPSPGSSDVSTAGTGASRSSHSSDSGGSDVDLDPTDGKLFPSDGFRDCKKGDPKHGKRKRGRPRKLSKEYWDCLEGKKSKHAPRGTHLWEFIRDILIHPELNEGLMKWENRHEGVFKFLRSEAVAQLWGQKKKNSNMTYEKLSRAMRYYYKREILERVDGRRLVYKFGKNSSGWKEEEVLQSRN
Outline: as §1

ETV1 = ETV1 (Homo sapiens, UniProt P50549 1-477); conditions: protein: recombinant; tags: N-terminal GST; dsDNA, one strand shown
Outline: as §1

ERF = biological target: T9, ERF (Homo sapiens, UniProt P50548 1-548); conditions: protein: recombinant; tags: N-terminal GST; dsDNA, one strand shown
T9 sequence: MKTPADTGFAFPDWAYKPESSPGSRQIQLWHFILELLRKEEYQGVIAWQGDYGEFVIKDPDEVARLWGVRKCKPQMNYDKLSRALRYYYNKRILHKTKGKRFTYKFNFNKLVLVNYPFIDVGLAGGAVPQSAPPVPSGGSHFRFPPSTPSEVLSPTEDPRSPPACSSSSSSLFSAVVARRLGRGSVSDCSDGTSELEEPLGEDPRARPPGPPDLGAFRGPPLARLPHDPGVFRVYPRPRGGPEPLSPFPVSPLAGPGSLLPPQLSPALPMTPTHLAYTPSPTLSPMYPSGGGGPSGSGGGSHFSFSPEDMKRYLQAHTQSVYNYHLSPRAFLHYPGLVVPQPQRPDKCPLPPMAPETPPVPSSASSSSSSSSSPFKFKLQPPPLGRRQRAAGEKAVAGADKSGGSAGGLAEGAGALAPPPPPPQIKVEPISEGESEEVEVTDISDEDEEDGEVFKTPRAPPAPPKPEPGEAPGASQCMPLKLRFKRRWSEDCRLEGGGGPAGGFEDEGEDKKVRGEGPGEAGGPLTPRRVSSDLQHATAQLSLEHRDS
Outline: as §1

ETS2 = biological target: T10, ETS2 (Homo sapiens, UniProt P15036 1-469); conditions: protein: recombinant; tags: N-terminal GST; dsDNA, one strand shown
T10 sequence: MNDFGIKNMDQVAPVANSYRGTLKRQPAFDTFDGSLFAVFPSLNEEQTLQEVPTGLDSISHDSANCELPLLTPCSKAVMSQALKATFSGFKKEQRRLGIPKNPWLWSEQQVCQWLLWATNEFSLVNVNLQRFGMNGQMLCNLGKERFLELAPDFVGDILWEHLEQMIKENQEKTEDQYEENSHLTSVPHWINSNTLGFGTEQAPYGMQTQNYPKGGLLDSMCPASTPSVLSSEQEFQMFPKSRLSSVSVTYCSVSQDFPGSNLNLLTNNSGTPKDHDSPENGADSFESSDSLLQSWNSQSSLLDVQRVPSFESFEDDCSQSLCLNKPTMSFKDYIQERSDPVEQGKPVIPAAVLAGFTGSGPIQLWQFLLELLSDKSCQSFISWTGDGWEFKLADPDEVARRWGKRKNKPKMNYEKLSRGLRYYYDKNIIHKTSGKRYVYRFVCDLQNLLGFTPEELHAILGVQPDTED
Outline: as §1

ELF5 = biological target: T11, ELF5 (Homo sapiens, UniProt Q9UKW6-2 1-255); conditions: protein: recombinant; tags: N-terminal GST; dsDNA, one strand shown
T11 sequence: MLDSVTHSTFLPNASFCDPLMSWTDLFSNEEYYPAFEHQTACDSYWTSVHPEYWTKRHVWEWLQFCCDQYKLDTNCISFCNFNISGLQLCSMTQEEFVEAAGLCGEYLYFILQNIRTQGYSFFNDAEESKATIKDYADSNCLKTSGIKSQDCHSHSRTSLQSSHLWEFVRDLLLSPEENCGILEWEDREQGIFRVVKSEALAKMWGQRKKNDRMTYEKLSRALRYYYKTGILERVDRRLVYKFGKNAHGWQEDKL
Outline: as §1

Sequence of CRX (O43186 whole entry): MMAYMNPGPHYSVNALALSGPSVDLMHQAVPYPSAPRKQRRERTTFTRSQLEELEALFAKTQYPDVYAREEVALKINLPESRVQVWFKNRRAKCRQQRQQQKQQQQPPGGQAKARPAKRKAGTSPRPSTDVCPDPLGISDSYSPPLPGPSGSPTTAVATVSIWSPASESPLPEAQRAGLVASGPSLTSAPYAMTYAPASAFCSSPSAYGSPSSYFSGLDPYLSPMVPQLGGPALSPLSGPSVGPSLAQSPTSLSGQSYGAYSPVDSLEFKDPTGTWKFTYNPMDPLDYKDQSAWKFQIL
Sequence of HSF1 (Q00613 whole entry): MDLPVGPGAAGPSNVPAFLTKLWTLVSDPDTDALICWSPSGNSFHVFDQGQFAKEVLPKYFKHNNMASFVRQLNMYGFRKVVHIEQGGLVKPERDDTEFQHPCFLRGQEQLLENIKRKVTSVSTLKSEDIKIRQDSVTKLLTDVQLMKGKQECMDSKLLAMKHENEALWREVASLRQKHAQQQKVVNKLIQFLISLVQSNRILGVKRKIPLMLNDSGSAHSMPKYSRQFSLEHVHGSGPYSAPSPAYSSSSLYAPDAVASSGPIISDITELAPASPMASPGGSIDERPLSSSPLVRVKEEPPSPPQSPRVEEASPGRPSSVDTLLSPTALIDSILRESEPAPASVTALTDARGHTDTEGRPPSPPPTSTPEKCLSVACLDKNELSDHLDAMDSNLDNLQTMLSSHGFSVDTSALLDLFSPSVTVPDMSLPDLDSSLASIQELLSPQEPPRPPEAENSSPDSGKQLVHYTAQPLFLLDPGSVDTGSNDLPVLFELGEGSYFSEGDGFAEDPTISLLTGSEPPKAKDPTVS
Sequence of ELF4 (Q99607 whole entry): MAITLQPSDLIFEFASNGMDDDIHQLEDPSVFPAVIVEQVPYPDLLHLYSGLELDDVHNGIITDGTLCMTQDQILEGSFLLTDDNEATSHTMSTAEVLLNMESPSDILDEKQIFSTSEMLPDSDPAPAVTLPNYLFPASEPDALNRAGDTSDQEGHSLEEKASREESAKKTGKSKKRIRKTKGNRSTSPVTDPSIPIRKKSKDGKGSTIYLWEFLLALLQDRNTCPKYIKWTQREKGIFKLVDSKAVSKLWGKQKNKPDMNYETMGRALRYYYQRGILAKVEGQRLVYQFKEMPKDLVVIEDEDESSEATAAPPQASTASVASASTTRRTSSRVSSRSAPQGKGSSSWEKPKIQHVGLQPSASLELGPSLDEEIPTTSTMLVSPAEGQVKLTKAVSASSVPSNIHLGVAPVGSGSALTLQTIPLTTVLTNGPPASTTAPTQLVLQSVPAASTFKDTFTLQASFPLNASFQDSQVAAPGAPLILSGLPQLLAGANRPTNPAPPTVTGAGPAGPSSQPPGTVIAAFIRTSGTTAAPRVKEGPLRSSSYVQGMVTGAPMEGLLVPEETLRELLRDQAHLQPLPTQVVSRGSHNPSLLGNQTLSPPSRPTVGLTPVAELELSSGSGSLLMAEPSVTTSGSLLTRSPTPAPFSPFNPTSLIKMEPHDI
Sequence of ETV1 (P50549 whole entry): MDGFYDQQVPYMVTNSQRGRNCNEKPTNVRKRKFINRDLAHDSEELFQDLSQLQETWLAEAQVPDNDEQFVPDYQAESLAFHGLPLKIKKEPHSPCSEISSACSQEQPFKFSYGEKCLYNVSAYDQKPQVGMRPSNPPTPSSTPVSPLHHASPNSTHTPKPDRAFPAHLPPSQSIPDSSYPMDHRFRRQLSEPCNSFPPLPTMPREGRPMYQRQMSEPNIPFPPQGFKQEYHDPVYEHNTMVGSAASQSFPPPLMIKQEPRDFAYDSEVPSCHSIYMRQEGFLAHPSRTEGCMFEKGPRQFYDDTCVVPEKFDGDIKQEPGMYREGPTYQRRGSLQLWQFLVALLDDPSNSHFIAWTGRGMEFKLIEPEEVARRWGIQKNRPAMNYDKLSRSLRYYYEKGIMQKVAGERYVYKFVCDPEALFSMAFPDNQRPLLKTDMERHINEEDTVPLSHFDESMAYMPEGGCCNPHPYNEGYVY

Row | Sequence | binding signal (ELK1) | binding signal (GABPA) | binding signal (ERG) | binding signal (EHF) | binding signal (HSF1) | binding signal (ELF4) | binding signal (CRX) | binding signal (ETV7) | binding signal (ELK3) | binding signal (ELK4) | binding signal (ELF3) | binding signal (ETV1) | binding signal (ERF) | binding signal (ETS2) | binding signal (ELF5)
1 | TCGGCT | 1.02 fold enrichment (6-mer frequency, TF over GST control) | 1.03 fold enrichment (6-mer frequency, TF over GST control) | 1.09 fold enrichment (6-mer frequency, TF over GST control) | 1.02 fold enrichment (6-mer frequency, TF over GST control) | 1.15 fold enrichment (6-mer frequency, TF over GST control) | 1.1 fold enrichment (6-mer frequency, TF over GST control) | 1.34 fold enrichment (6-mer frequency, TF over GST control) | 1.05 fold enrichment (6-mer frequency, TF over GST control) | – | – | – | – | – | – | –
2 | AGGCTT | – | 1.02 fold enrichment (6-mer frequency, TF over GST control) | 1.04 fold enrichment (6-mer frequency, TF over GST control) | – | 1.24 fold enrichment (6-mer frequency, TF over GST control) | – | 1.74 fold enrichment (6-mer frequency, TF over GST control) | 1.08 fold enrichment (6-mer frequency, TF over GST control) | 1.05 fold enrichment (6-mer frequency, TF over GST control) | 1.02 fold enrichment (6-mer frequency, TF over GST control) | 1.11 fold enrichment (6-mer frequency, TF over GST control) | 1 fold enrichment (6-mer frequency, TF over GST control) | 1.02 fold enrichment (6-mer frequency, TF over GST control) | 1.04 fold enrichment (6-mer frequency, TF over GST control) | 1.02 fold enrichment (6-mer frequency, TF over GST control)
3 | TCAGAA | – | – | – | – | 1.26 fold enrichment (6-mer frequency, TF over GST control) | 1 fold enrichment (6-mer frequency, TF over GST control) | 1.12 fold enrichment (6-mer frequency, TF over GST control) | – | – | – | – | – | – | – | –
